Experimental data: ChEMBL document CHEMBL3988442, “University of Dundee, Small-Polar-MMV Screening Library” (2021)
The whole screen tested about 48,000 compounds, of which about 13,000 (27%) showed an effect of 50% or more. The list shows a part of the results.

What follows are compounds tested on Wolbachia pipientis (assay: Anti-Wolbachia Cell-Based Screen). Conditions: 5 µM.
Format: functional
Parameters: scale not given: in the data most compounds retested in dose-response had high values

Row | SMILES | Percent Effect
1 | Cc1nc(CCNC(Cc2ccncc2)C(F)(F)F)cs1 (centres undefined) | -2.78%
2 | CC(C(=O)NC1CC1)S(=O)(=O)Cc1csc(-c2cccs2)n1 (centres undefined) | -10.04%
3 | CCCN1CCC(c2nc3ccc(-c4cccc(OC)c4)cn3n2)CC1.O=C(O)C(F)(F)F | 95.04%
4 | COCCN1CCn2cc(CN(C)Cc3ccco3)nc2C1 | 6.66%
5 | COCCCSc1ccc(NCc2cscn2)cc1 | -5.261%
6 | CCOc1ccnc(NCc2nc(C)cc(=O)[nH]2)n1 | 1.629%
7 | CCCc1nc(CN2CCOC(CNc3cccnn3)C2)cs1 (centres undefined) | 6.887%
8 | CN1CC(Oc2ccccc2)=NC(SCC(=O)c2ccccc2)=N1 | 31.32%
9 | Cc1noc(C)c1CN(C)CCc1nc(-c2cccc(Cl)c2)no1 | 0.3419%
10 | CC(C)NC(=O)CNC(=O)OC(C)(C)C | -14.72%
11 | Cc1ccccc1CN1CCC(CNC(=O)Cn2cncn2)CC1 | 9.92%
12 | O=C(NCc1cccnc1)NCC(O)c1ccccc1C(F)(F)F (centres undefined) | -3.866%
13 | CN(Cc1cnn(C)c1)C1CCN(c2cccc(-c3cscn3)c2)CC1 | -7.204%
14 | CN(CC1=CCCN(CCc2ccccn2)C1)C(=O)c1ccco1 | 0.7414%
15 | Cc1ccc(C)c2c(O)cc(CN[C@H]3CCCCNC3=O)nc12 | -6.417%
16 | Cc1ccccc1C1CCCN1C(=O)CN1CC2(CCNCC2)OC1=O (centres undefined) | -3.464%
17 | Cc1cc(C(=O)NCC2COCc3c(C)nnn3C2)no1 (centres undefined) | -12.47%
18 | c1cnn(CC2CCCN2c2ncnc3ccsc23)c1 (centres undefined) | 77.53%
19 | COCCOc1ccnc(-c2noc([C@@H]3CCCN3C)n2)c1 | -6.49%
20 | COc1c(C2CCCN2C(=O)c2cscn2)c(C)nn1C (centres undefined) | 88.43%
21 | Cc1c(-c2n[nH]c3c2CN(CC2CCOC2)CC3)cccc1C(F)(F)F (centres undefined) | -2.371%
22 | COc1ccc(NC(=O)NCC(C)N2CCc3ccccc32)cc1 (centres undefined) | 6.782%
23 | COCCC(=O)N1CCC(Nc2ncc(Cl)cn2)CC1 | -4.765%
24 | CN(Cc1ccco1)Cc1ccccc1CNC(=O)c1cc[nH]n1 | -6.684%
25 | Cc1cccnc1[C@H](C)Nc1nc(-c2cccnc2)nc2c1CNC2 | -9.004%

Row | SMILES | Percent Effect
26 | Cn1nc(CNC(=O)C2CCC2)cc1C1CC1 | 172.6%
27 | CN1CC(C(=O)NCCOc2ccc3c(c2)OCO3)CC1=O (centres undefined) | 106.4%
28 | N#Cc1cccc(CS(=O)(=O)NCC(O)Cc2ccccc2)c1 (centres undefined) | -5.845%
29 | CCN(C)C(=O)CCC(=O)c1cccs1 | 14.3%
30 | CCOCC1CN(Cc2ccsc2)Cc2cnn(C)c21 (centres undefined) | 100.2%
31 | CCN(C)S(=O)(=O)NC(C)c1cnc(N(C)C2CCCCC2)nc1C (centres undefined) | -0.2104%
32 | CCS(=O)(=O)N1CCN(CC(F)(F)F)CC1 | 6.417%
33 | Cc1ncsc1C(=O)N1CCN(CCC(C)C)CC1 | 114%
34 | Cc1nn(C)c(C)c1NC(=O)CNC(c1ccccc1)C1CCCC1 (centres undefined) | -3.756%
35 | C1CCC(CNC2CCSCC2)(N2CCOCC2)CC1 | -18.78%
36 | CCc1cc(NCCCC2CCOC2)n2nccc2n1 (centres undefined) | -1.009%
37 | Cn1cc2ncn(CCCOc3cccnc3)c(=O)c2n1 | -2.569%
38 | CN(C)Cc1nc(C(C)(C)NC(=O)c2ccc3ccccc3c2)no1 | -5.67%
39 | CC(C)Cc1cc(C(=O)NCC(O)CN2CCCCCC2)on1 (centres undefined) | -21.74%
40 | CN(Cc1ccco1)C(=O)C1CSCN1C(=O)c1cccs1 (centres undefined) | 104.7%
41 | CCn1cc(CN2CCCN(C(=O)c3cccn3C)CC2)cn1 | 145.7%
42 | Cc1cc(F)c(S(=O)(=O)NCC(C)(C)N)cc1F.Cl | 99.53%
43 | O=c1[nH]nc(-c2cccs2)c2sc(N3CCOCC3)nc12 | -14.46%
44 | O=C(NCCn1ccnc1)N1CCN(Cc2ccco2)CC1 | 103.9%
45 | NCc1ccnc(Oc2ccccc2)c1 | 91.83%
46 | O=C(N[C@@H]1CNCCC[C@H]1O)c1ccc(OCCN2CCCC2)cc1 | 0.07573%
47 | COC(=O)c1cccn1C1CCN(Cc2cccnc2)CC1 | 126.9%
48 | CCc1c(C)nn(CC(=O)NC(C(=O)O)c2c(C)n[nH]c2C)c1C (centres undefined) | 1.191%
49 | CC(NCCCn1ccnc1)c1ccc(N2CCCS2(=O)=O)cc1 (centres undefined) | -4.666%
